# In PubChem BioAssay (Tox21):
# “And” between values parts separate entries of the source, which are not always exact repeats. Equal values may be shown once. Inconclusive results are not listed. Where a structure was tested more than once in an assay, its records may differ in their call. The source made the active and inactive calls. Calls come from the whole dose curve.
# Test: p53 small molecule agonists, cell-based qHTS assay with rat liver microsomes: qHTS cell viability counter screen (AID 1963580); note: nearly all actives have a fitted effect of over 45% in size
# Conditions: p53RE-bla HCT-116 + rat microsomes, ATP viability, 16 h; series mostly up to 66 µM; activity change, negative = cytotoxicity: at the top concentration
# From the text: National Center for Advancing Translational Sciences [NCATS]
# Division of Preclinical Innovation [DPI]
# U.S. Environmental Protection Agency [EPA]
# National Institutes of Environmental Health Sciences [NIEHS]
# National Toxicology Program [NTP]
# U.S. Food and Drug Administration [FDA]
# p53, a tumor suppressor protein, is activated following cellular insult, including DNA damage and other cellular stresses. The activation of p53 regulates cell fate by inducing DNA repair, cell cycle arrest, apoptosis, or cellular senescence. The activation of p53, therefore, is a good indicator of DNA damage and other cellular stresses. The CellSensor p53RE-bla HCT-116 cell line contains a stably integrated beta-lactamase reporter gene under control of the p53 response elements. The activation of the reporter gene under culture conditions can be detected by fluorescence intensity. This cell line was used to screen the Tox21 10K compound library in the condition of presence of rat liver microsomes and to identify agonists that activate the p53 signaling pathway after in vitro metabolic activation (Ooka et al., Archive of Toxicology 96:1975-1987, 2022). The cytotoxicity of the Tox21 compound library against the p53 RE-bla HCT-116 cell line was tested in parallel by measuring the intra cellular ATP content in the same wells.
# Tox21 Assay Protocol Summary:
# The p53RE-bla cells were dispensed at 4,000cells/3ul/well in 1536-well black-clear bottom plates. After the assay plates were incubated at 37 C, 5% CO2 incubator for 5 hours, 23 nL of compounds dissolved in DMSO, positive controls or DMSO only was transferred to the assay plate. Following compound addition, 3 uL of rat liver microsomes (Molecular Toxicology, Boone, NC) at final concentration of 0.5 mg/mL and 1uL of B-Nicotinamide adenine dinucleotide 2'-phosphate (NADPH) at final concentration of 0.5 mg/mL were transferred to the assay plate. The plates were incubated at 37 C for 16 hours. 1 uL of LiveBLAzer detection mixture was added to each well and the plates were incubated at room temperature in the dark for 2 h. Fluorescence intensity at 460 and 530 nm emission and 405 nm excitation were measured by an Envision plate reader. For cell viability readout that measures cytotoxicity, 4 ul/well of CellTiter-Glo reagent was added into the assay plates using a Flying Reagent Dispenser. After 30 min incubation at room temperature, the luminescence intensity in the plates was measured using a ViewLux plate reader.
# % is set by controls: 0 for no effect and ±100 for the full control effect; potency is the fitted concentration of half-maximal effect.
SMILES,Potency,"activity change, negative = cytotoxicity"
Nn1cnnc1,inactive,
O=[N+]([O-])c1ccc(CBr)cc1,,1.26% (inactive)
CSc1nnc(C(C)(C)C)c(=O)n1N,inactive,
C/C=C/c1ccc2c(c1)OCO2,inactive,
O=C(O)Cc1ccccc1,inactive,
OCc1ccco1,inactive,
Cc1ncc(CNC(=O)N(CCCl)N=O)c(N)n1,,-13.1% [at 30.3 µM] (inactive)
COP(=O)(OC)C(O)C(Cl)(Cl)Cl (stereo not given),inactive,
O=c1n(Cl)c(=O)n(Cl)c(=O)n1Cl,inactive,
CC(C)(O)C#N,inactive,
Cc1cc(Cl)ccc1OCCCC(=O)O,inactive,
CCNCC,inactive,
Cc1coc2c1CCC(C)C2 (stereo not given),,6.4% (inactive)
CC[N+](=O)[O-],,-6.72% (inactive)
FC(Cl)(Cl)Cl,,1.56% (inactive)
Clc1ccc(Cl)c(Cl)c1,,0.121% (inactive)
CC1CC(CC2CCC(N)C(C)C2)CCC1N (stereo not given),,-1.69% (inactive)
CCCCCCCCCCCCCCCC[n+]1ccccc1,42.7 µM (active) and inactive,
OCCCCO,inactive,
CCCCCON=O,,-3.42% (inactive)

SMILES,Potency,"activity change, negative = cytotoxicity"
Cc1cccc(C#N)c1,,0.436% (inactive)
CN1CC[C@]23c4c5ccc(O)c4O[C@H]2[C@@H](O)CC[C@H]3[C@H]1C5,,-2.08% (inactive)
CC[C@H](N)c1ccccc1,,-2.63% (inactive)
CCCCn1cc[n+](C)c1C,inactive,
CC(Cl)Cl,,0.235% (inactive)
CN(C)[C@@H]1C(=O)C(C(N)=O)=C(O)[C@@]2(O)C(=O)C3=C(O)c4c(O)cccc4[C@@](C)(O)[C@H]3C[C@@H]12,inactive,
CNC(=O)Oc1cccc2ccccc12,inactive,
CC(C)Nc1ccc(Nc2ccccc2)cc1,36.2 µM (active) and 45.8 µM (active),
C=CC(=O)OC(C)(C)C,,0.859% (inactive)
BrC(Br)Br,,1.87% (inactive)
CCOC(=O)C(c1c(O)c2ccccc2oc1=O)c1c(O)c2ccccc2oc1=O,,1.81% [at 30.3 µM] (inactive)
NC(=O)CCl,,-4.73% (inactive)
S=C1NCCN1,inactive,
CCc1cccc(CC)c1N(COC)C(=O)CCl,,3.47% (inactive)
Cc1cc(-c2ccc(N)c(C)c2)ccc1N,inactive,
CC(C)C1(C)N=C(c2ncccc2C(=O)O)NC1=O (stereo not given),,10.2% (inactive)
O=C(O)c1cc(Cl)ccc1Cl,,0.297% (inactive)
CC(C)OC(=O)Cc1ccccc1,,-3.62% (inactive)
CCCCC(CC)CO[N+](=O)[O-] (stereo not given),,-0.0086% (inactive)
CCOP(=S)(OCC)SCn1c(=O)oc2cc(Cl)ccc21,inactive,
